Compounds with a hit are over-represented: about 6.5% of the library has one in this group of screens.
MARV entry inh: qHTS for inhibitors of binding or entry into cells for Marburg Virus | Potency, µM (series often up to 37.8 µM), hits mostly inhibitors | Marburg virus pseudotyped entry inhibition, cell reporter | 300,000 compounds, 1.8% hits; calls by dose curve; tested in HEK293 cells
Lassa entry inh: qHTS for Inhibitors of binding or entry into cells for Lassa Virus | Potency, µM (series often up to 37.9 µM), most hits filed as inhibitors | Lassa virus pseudotype entry inhibition, cell reporter | 300,000 compounds, 1.2% hits | AID 540256, 2011; calls by dose curve; tested in HEK293 cells; further: nearly all actives have a fitted effect of over 50% in size
VACV Venus inh: qHTS for Stage-Specific Inhibitors of Vaccinia Orthopoxvirus: Venus Reporter Primary qHTS; 330,000 compounds, 0.46% hits; Potency, µM (highest dose often 36.5 µM), most hits filed as inhibitors; Vaccinia virus Venus reporter expression, fluorescence; calls by dose curve; tested in A549 cells; further: nearly all actives have a fitted effect of over 30% in size
Vaccinia mCherry: qHTS for Stage-Specific Inhibitors of Vaccinia Orthopoxvirus: mCherry Reporter Primary qHTS; 310,000 compounds, 0.63% hits; Vaccinia virus mCherry reporter infection, fluorescence; Potency, µM (series often up to 36.5 µM), hits mostly inhibitors; calls by dose curve; tested in A549 cells; further: nearly all actives have a fitted effect of over 35% in size
HCMV antiviral: qHTS Assay for inhibitors of the human cytomegalovirus (HCMV) | AID 1259415, 2018 | activity change, negative = inhibition, % at 57.5 µM | HFF cells, HCMV-luciferase reporter, 72 h; stronger effect = lower value | 410,000 compounds, 4.5% hits; in the data active means activity change below about -60%; inconclusive means no clear call, values can overlap the other calls; inactive means above about -39%
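Compounds were evaluated in HFFs infected with an HCMV luciferase reporter virus (MOI 1 PFU/cell). Luciferase in lysates collected 72 h post infection served as the replication measure.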
FMDV antiviral: High Throughput Screening for Foot and Mouth Disease Virus Antivirals. FMDV antiviral cell-based qHTS. Potency, µM (doses to about 57.9 µM), most hits filed as inhibitors. 410,000 compounds, 1.2% hits. AID 1159524, 2015; calls by dose curve; tested in HEK293T cells; further: read-out not given here; nearly all actives have a fitted effect of over 45% in size
A number is an active result; . = inactive; ? = inconclusive; / = no result given; ! = a repeat was not active; [ ] = dose if it differs, or a comment.

SMILES	MARV entry inh	Lassa entry inh	VACV Venus inh	Vaccinia mCherry	HCMV antiviral	FMDV antiviral
CC(Cc1ccccc1)NCc1ccccc1O (stereo unspecified)	.	.	.	.	-67	.
N#C/C(=C\c1ccccc1[N+](=O)[O-])C(=O)NC1CCCCC1	?	?	.	.	.	35µM
COC(=O)C(O)(c1ccccc1)C(Nc1ccc(OC)cc1)c1ccc(Br)cc1 (stereo unspecified)	/	/	/	/	.	/
C1=C(CCNc2ncnc3c2[nH]c2ccccc23)CCCC1	?	?	?	?	-90.5	.
O=C(/C=C/c1ccccc1)Nc1nc(-c2ccncc2)cs1	?	?	.	.	-63	13µM
COC(=O)c1[nH]c2ccc(C)cc2c1NC(=O)CN1CCN(c2ccccc2)CC1	?	?	?	?	-65	?
Cc1cccc2cc(/C=N/NC(=O)[C@H]3C[C@@H]3c3ccccc3)c(Cl)nc12	.	?	.	.	.	.
COc1cccc(NS(=O)(=O)c2ccc3c(c2)CCN3C(C)=O)c1	?	.	.	?	-64.2	.
CCOC(=O)c1ccc(NC(=O)CCc2nc3cccnc3n2Cc2cccs2)cc1	?	.	.	.[7.34 µM]	.	.
Fc1ccc(N2CCN(Cc3ccc4c(c3)CN(Cc3cccn3-c3ncccn3)CCO4)CC2)cc1	/	/	.	.	/	.
O=C(c1ccc(NS(=O)(=O)c2ccc(F)cc2)cc1)N1CCCCC1	.	.	.	.	.	.
Cc1ccc2cc(CN(C(=O)c3ccc4c(c3)OCO4)C3CC3)c(N(C)C)nc2c1	/	/	.	.	/	.
COc1ccc(-c2nc3ccccc3c(=O)n2NC(=O)c2cccnc2Cl)cc1OC	.	.	.	.	?	.
Cc1cc(Nc2cc(F)ccc2C)nc(-n2nc(C)cc2C)n1	/	?	.[7.34 µM]	.[7.34 µM]	-80	.
Cc1ccc(C(C)C)cc1OCC(=O)N/N=C/c1ccc2c(c1)OCCO2	?	1.12µM	.	.	.	?
O=C(CN1CCN(c2ccccn2)CC1)N1c2ccccc2CCc2ccccc21	.	.	/	/	.	.
COc1ccc(Br)cc1CN1CCN(Cc2c[nH]c3ccccc23)CC1	?	?	?	?	-99.9	.
COc1cc(C(O)CO)ccc1OS(=O)(=O)O (stereo unspecified)	?	.	.	.	-73.4	.
Cc1ccc(CN2CCN(C3CCN(S(=O)(=O)N(C)C)CC3)C(=O)C2=O)cc1	/	.	.	.	.	.
COc1ccc(O[C@H]2C=C[C@@H](c3ccccc3)O[C@@H]2CO/N=C2/[C@H]3CCn4c(=O)n(-c5ccccc5)c(=O)n4[C@H]3[C@H](O)[C@@H]3O[C@H]23)cc1	.	/	/	/	/	/
COc1ccc(OC)c(S(=O)(=O)N2Cc3ccccc3CC2C(=O)Nc2ccc(C(C)=O)cc2)c1 (stereo unspecified)	?	.	.	.	.	.
O=C1[C@H]2[C@H]3[C@H](O)[C@H](O)C/C(=N/OCc4ccccc4)[C@H]3CC[C@@H]2C(=O)N1Cc1ccc2c(c1)OCO2	.	/	/	/	/	/
CC(C)S(=O)(=O)c1oc(-c2cccs2)nc1S(=O)(=O)c1ccc(F)cc1	?	?	.[7.34 µM]	.[7.34 µM]	-102	22µM
N/C(=N\OC(=O)c1ccc2ccccc2c1)c1ccncc1	/	/	/	/	.	.
C#CC(=O)N(c1cc(OC)ccc1OC)C(C(=O)NC1CCCC1)c1cccs1 (stereo unspecified)	2µM	3.5µM	10µM	11µM	/	?
SMILES	MARV entry inh	Lassa entry inh	VACV Venus inh	Vaccinia mCherry	HCMV antiviral	FMDV antiviral
COc1ccc(C(=O)c2c(C(F)(F)F)oc3c2C(=O)c2ccccc2C3=O)cc1	3.2µM	?	4µM	/	/	?
Cc1cc(C)c(NC(=O)Cn2nnc(C(=O)NCc3cccs3)c2N)c(C)c1	?	.	.	.	.	40µM!
Cc1ccccc1CC1C(=O)Nc2ccc(Br)cc21 (stereo unspecified)	.	.	.	.	?	.
CN(Cc1ccccc1)C(NC(=O)c1ccccc1)C(Cl)(Cl)Cl (stereo unspecified)	.	21µM	/	/	.	.
COC(=O)c1[nH]c2ccc(C)cc2c1NC(=O)CN1CCN(Cc2ccccc2)CC1	.	?	?	.	.	?
CC[C@H]1OC(c2ccccc2)[C@H](C)[C@H]2O[C@@H]2[C@@H]1C(=O)OC (stereo partly specified)	.	/	/	/	/	/
CC(Sc1ccccc1)C(=O)Nc1ccc(S(=O)(=O)N2CCOCC2)cc1 (stereo unspecified)	.	.	.	.	-64	.
COc1ccc(-c2cn3nc(N4CCC(C(=O)Nc5cccc(OC)c5)CC4)sc3n2)cc1	/	.	.	.	.	.
CCN1CCN(Cc2c(O)ccc3oc(C)c(C(=O)Nc4ccc(OC)c(Cl)c4)c23)CC1	?	?	.	.	.	.
Cc1cccc(C(=O)NC2CCN(S(=O)(=O)c3cccc(F)c3)CC2)c1	/	/	/	/	-60.4	.
CC1CCC(C(=O)C2C(=O)C3=C(CCCC3)C2=O)CC1 (stereo unspecified)	.	/	/	/	/	/
CCN1CCN(C(=O)c2ccc3c(c2)N(Cc2cccc(Cl)c2)C(=O)c2ccccc2S3(=O)=O)CC1	/	?	.	.	-65	.
O=C(Nc1ccc(OCC(=O)N2CCC(Cc3ccccc3)CC2)cc1)c1ccco1	.	.	/	/	-83	.
COc1cc(-c2ccc(C(F)(F)F)cn2)cc2c1OCCN(S(=O)(=O)C[C@]13CC[C@H](CC1=O)C3(C)C)C2	/	/	.	.	/	.
Cc1[nH]nc(-c2ccc(O)cc2O)c1-c1ccc(Cl)cc1	.	.	/	/	-71	?
CCC(=O)NC(c1ccccc1OC)c1ccc2cccnc2c1O (stereo unspecified)	4.6µM	?	?	?	/	.
COc1cc(/C=C/c2ccc3ccccc3n2)cc(OC)c1OC	/	/	.	?	/	/
Cc1ccc(CNC(=O)c2ccc3c(c2)nc(C)n3-c2cccc(F)c2)cc1	/	.	.	.	-77	.
Cc1cc2oc(=O)cc(C)c2cc1NC(=O)CCl	?	?	?	?	-100.4	?
CCOc1ccccc1NC(=O)c1ccc(F)c(S(=O)(=O)N2CCN(c3ccc(F)cc3)CC2)c1	/	.	.	.	?	.
CC1CCOC(=O)C=CC=CC(=O)OC2CC3OC4C5OC5(C)C(O)CC4(COC(=O)C1O)C2(C)C31CO1 (stereo unspecified)	?	/	/	/	-97.5	/
COc1ccccc1-c1cc(C(F)(F)F)nc(N2CCCC2)n1	.	.	/	/	.	.
Oc1cccc2ccc(/C=C/c3ccccc3Br)nc12	?	?	.	?	-87.0	.
CC(C)S(=O)(=O)c1oc(-c2ccc(F)cc2)nc1S(=O)(=O)c1ccccc1	?	?	.[7.34 µM]	.[7.34 µM]	-97	16µM
CCC(C)[C@@H](NC(=O)OC(C)(C)C)c1nnc(S(=O)(=O)Cc2cccc(C)c2)o1 (stereo partly specified)	?	?	?	/	.	32µM
CC(=O)NCCn1c(SCc2ccc(C)cc2)nc2ccccc2c1=O	.	.	/	/	?	.
COc1ccc(-c2oc3ncnc(NCCN4CCOCC4)c3c2-c2ccc(OC)cc2)cc1	?	?	.	.	/	?
CCc1ccc(CNC(=O)CN2C(=O)CSc3c2c(C)nn3-c2ccccc2)cc1	/	.	.	.	.	.
